Compounds with a hit are over-represented: about 2.9% of the library has one in this group of screens.
DRD3 agonist: qHTS of D3 Dopamine Receptor Agonist: qHTS; hit rate 0.58% among 410,000; D3R DiscoveRx beta-arrestin cells, luminescence, 90 min; max activation, %; D(3) dopamine receptor (Homo sapiens), P35462; in the data active = max activation above about 30%
Target sequence (P35462 whole entry, looked up): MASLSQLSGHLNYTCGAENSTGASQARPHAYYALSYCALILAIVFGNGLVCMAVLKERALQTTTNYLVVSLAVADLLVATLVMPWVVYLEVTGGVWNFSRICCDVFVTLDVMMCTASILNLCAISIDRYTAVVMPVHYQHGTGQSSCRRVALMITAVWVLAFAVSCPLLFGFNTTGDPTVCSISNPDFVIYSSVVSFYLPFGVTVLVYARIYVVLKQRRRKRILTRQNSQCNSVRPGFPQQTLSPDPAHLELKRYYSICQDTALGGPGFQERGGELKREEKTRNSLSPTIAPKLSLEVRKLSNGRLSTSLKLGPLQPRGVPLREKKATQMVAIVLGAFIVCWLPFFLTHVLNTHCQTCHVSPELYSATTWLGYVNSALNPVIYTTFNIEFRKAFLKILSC
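Agonist-mode cell screen: cells plated at 1500/well and incubated overnight at 37 °C, then exposed to library compounds for 90 min at 37 °C. Detection reagent was added for 30–60 min at room temperature, and luminescence was read.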
Mm-Cpn inhibitor: Inhibitors of TCP-1 ring complex (TRiC) of Methanococcus maripaludis (MmCpn): qHTS; hit rate 0.031% among 330,000; AID 504842, 2011; Chaperonin Mm-Cpn (Methanococcus maripaludis); purified Mm-Cpn ATPase, ADP Transcreener TR-FRET; Potency, µM (titrated, usually from 76.9 µM), usual class: inhibitors; active = well fitted inhibition curve with a large enough effect; inconclusive = small, poorly fitted or top-dose-only effect; note: nearly all actives have a fitted effect of over 80% in size
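ATPase turnover read by TR-FRET ADP competition (Eu cryptate antibody/ADP-d2, 665/590 nm): 10uM ATP final, 25nM Mm-CPN final, 30 min 37degC after 10-min compound preincubation, pH 7.4 Tris/KCl/MgCl2/DTT buffer.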
Rango release inh: qHTS Assay for Inhibitors of RanGTP induced Rango (Ran-regulated importin-beta cargo) - Importin beta complex dissociation. Snurportin-1 (Homo sapiens) + GTP-binding nuclear protein Ran (Homo sapiens) + Importin …. Biochemical FRET Rango-importin beta, RanGTP-induced dissociation. Potency, µM (titrated, usually from 46.1 µM). hit rate 0.071% among 340,000. AID 540253, 2011; note: nearly all actives have a fitted effect of over 45% in size
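Compounds preincubate 5 min with complex of recombinant Rango and importin beta in PBS with 1 mM DTT. Ran (0.6 uM) loaded with 2 mM GTP plus 0.2 uM RCC1 starts dissociation; FRET is recorded 45 min later.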
Rango complex inh: qHTS Assay for Inhibitors of Rango (Ran-regulated importin-beta cargo) - Importin beta complex formation; Importin subunit beta-1 (Homo sapiens), Q14974; Rango CFP/YFP FRET sensor + importin beta, 45 min; Potency, µM (series often up to 92.2 µM); hit rate 0.031% among 340,000; AID 540263, 2011; note: nearly all actives have a fitted effect of over 15% in size
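FRET biosensor Rango (snurportin 1 IBB between N-terminal EYFP and C-terminal Cerulean), 50 nM in PBS/1 mM DTT/0.02% Tween-20/0.1% BSA, preincubated 5 min RT with compound; 0.125 microM importin beta added, 45 min RT, CFP/YFP FRET ratio read.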
TSG101-PTAP inh: qHTS Assay for Iinhibitors of HIV-1 Budding by Blocking the Interaction of PTAP/TSG101 | Tumor susceptibility gene 101 protein (Homo sapiens), Q99816 | Fluorescence polarization, FITC-PTAP peptide / Tsg101 binding | Potency, µM (titrated, usually from 115 µM), most hits filed as inhibitors | 340,000 tested, under 10 active | AID 493005, 2010; active = well fitted inhibition curve with a large enough effect in the main read-out, with a control signal flat, not every such curve was filed as active; inconclusive = small, poorly fitted or top-dose-only effect, or effect the other way, or a change in a side signal; inactive = no such curve, though single readings can be large or run the other way
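Tsg101 binding domain (10 uM final) was mixed with compound and a FITC-labeled PTAP peptide (50 nM final) in HEPES pH 7.5 buffer with NaCl, Tween 20, EDTA and TCEP; fluorescence polarization was read after 20 min at r.t.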
D3 antag: qHTS of D3 Dopamine Receptor Antagonist: qHTS. D(3) dopamine receptor (Homo sapiens), P35462. D3R cells, DiscoveRx beta-arrestin luminescence, antagonist mode; active compounds read low. max response, negative = inhibition, %. hit rate 2.5% among 360,000. AID 652054, 2013; in the data active = max response below about -50%; inconclusive = no clear call, values can overlap the other calls
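Cells plated overnight at 1500 cells/well, then exposed to library compounds with dopamine controls for 90 minutes at 37 degrees C. DiscoveRx reagent added for 30–60 minutes at room temperature; luminescence read, quantitative HTS format.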
Hits are given with their value. Unless noted, calls come from the whole dose curve.

What do the screens show for `COc1ccc(NC(=O)CN2CCC(C(=O)c3ccc(C)cc3)CC2)c(OC)c1`?
DRD3 agonist: inactive; Mm-Cpn inhibitor: inactive; Rango release inh: inactive; Rango complex inh: inactive; TSG101-PTAP inh: inactive; D3 antag: -71

Results for C=CCn1c(C)cc(C(=O)Cn2ncc(Cl)c(Cl)c2=O)c1C ?
DRD3 agonist: inactive; Mm-Cpn inhibitor: inactive; Rango release inh: inactive; Rango complex inh: inactive; TSG101-PTAP inh: inactive; D3 antag: -88

How did CCC(C)NCCOCCOc1ccccc1-c1ccccc1 (stereo not given) do in these assays?
DRD3 agonist: inactive; Mm-Cpn inhibitor: inactive; Rango release inh: inactive; Rango complex inh: inactive; TSG101-PTAP inh: inactive; D3 antag: -68.5

Results for NNC(=O)CN1C(c2ccc(Br)cc2)=Nc2ccc(Br)cc2C1c1ccccc1 (stereo not given) ?
DRD3 agonist: inactive; Mm-Cpn inhibitor: inactive; Rango release inh: inactive; Rango complex inh: inactive; TSG101-PTAP inh: inactive; D3 antag: -55.0

What do the screens show for `Cc1ccc(CNC(=O)c2ccc(N3CCC4(CC3)CC(c3ccccc3)=NO4)c([N+](=O)[O-])c2)cc1`?
DRD3 agonist: inactive; Mm-Cpn inhibitor: inactive; Rango release inh: inactive; Rango complex inh: inactive; TSG101-PTAP inh: inactive; D3 antag: -61.4

Results for NC(=O)C1CCN(Cc2cccc(OCc3ccccc3)c2)CC1 ?
DRD3 agonist: inactive; Mm-Cpn inhibitor: inactive; Rango release inh: inactive; Rango complex inh: inactive; TSG101-PTAP inh: inactive; D3 antag: inactive

Results for COc1ccc(NC(=O)COc2ccc(C(=O)NC3CCCc4ccccc43)cc2OC)cc1 (stereo not given) ?
DRD3 agonist: inactive; Mm-Cpn inhibitor: inactive; Rango release inh: inactive; Rango complex inh: inactive; TSG101-PTAP inh: inactive; D3 antag: inactive

How did OC1(c2ccccc2)CC(c2ccccc2)c2ccccc2O1 (stereo not given) do in these assays?
DRD3 agonist: 73; Rango release inh: inactive; Rango complex inh: inactive; TSG101-PTAP inh: inactive; D3 antag: inactive

What do the screens show for `COCCNC(=O)C1CCCN(C(=O)c2cncc(Br)c2)CC1` (stereo not given)?
DRD3 agonist: inactive; D3 antag: -77

How did Cc1c(C(=O)NC2CC2)oc2ccccc12 do in these assays?
DRD3 agonist: inactive; Mm-Cpn inhibitor: inactive; Rango release inh: inactive; Rango complex inh: inactive; TSG101-PTAP inh: inactive; D3 antag: inactive

How did COc1cccc(CNS(=O)(=O)c2cc3c4c(c2)CCN4C(=O)CC3)c1 do in these assays?
DRD3 agonist: inactive; Mm-Cpn inhibitor: inactive; Rango release inh: inactive; Rango complex inh: inactive; TSG101-PTAP inh: inactive; D3 antag: -71.8

What do the screens show for `COc1cc(C(=O)Nc2ccc(NC(=O)c3ccc(C(C)(C)C)cc3)cc2)cc(OC)c1OC`?
DRD3 agonist: inactive

How did CCc1cc(C(=O)NNC(=S)Nc2cc(C)ccc2C)cs1 do in these assays?
DRD3 agonist: inactive; Mm-Cpn inhibitor: inactive; Rango release inh: inactive; Rango complex inh: inactive; TSG101-PTAP inh: inactive; D3 antag: inactive

What do the screens show for `O=C1NC(=S)SC1=Cc1ccccc1Cl`?
DRD3 agonist: 38; Rango release inh: inactive; Rango complex inh: inactive; TSG101-PTAP inh: inactive; D3 antag: inactive

What do the screens show for `O=C1CC(c2ccccc2)CC2=C1CN(C1CCCCC1)CN2` (stereo not given)?
DRD3 agonist: inactive; Mm-Cpn inhibitor: inactive; Rango release inh: inactive; Rango complex inh: inactive; TSG101-PTAP inh: inactive; D3 antag: -79

What do the screens show for `O=C(NCc1ccccc1)c1ccc2c(c1)N(Cc1ccc(F)cc1)CCS2`?
DRD3 agonist: inactive

Results for COc1ccc(OCC(O)CN2CCCC2)cc1 (stereo not given) ?
DRD3 agonist: inactive; Mm-Cpn inhibitor: inactive; Rango release inh: inactive; Rango complex inh: inactive; TSG101-PTAP inh: inactive; D3 antag: inactive

What do the screens show for `COc1ccccc1N1CCN(CC(=O)Nc2cc(F)ccc2C)CC1`?
DRD3 agonist: inactive; Mm-Cpn inhibitor: inactive; Rango release inh: inactive; Rango complex inh: inactive; TSG101-PTAP inh: inactive; D3 antag: -83.1

Results for CCN(CC)C(C(=O)Nc1ccc(C(C)C)cc1)c1ccc2c(c1)OCO2 (stereo not given) ?
DRD3 agonist: inactive; Mm-Cpn inhibitor: inactive; Rango release inh: inactive; Rango complex inh: inactive; TSG101-PTAP inh: inactive; D3 antag: -54.1

Results for CCOc1ccc(NC(=O)C2CCC(C)(C(=O)O)C2(C)C)cc1 (stereo not given) ?
DRD3 agonist: inactive; Mm-Cpn inhibitor: inactive; Rango release inh: inactive; Rango complex inh: inactive; TSG101-PTAP inh: inactive; D3 antag: inactive

What do the screens show for `CCN1CCN(c2nc(Nc3cccc(OC)c3)nc(N)c2[N+](=O)[O-])CC1`?
DRD3 agonist: inactive; Mm-Cpn inhibitor: inactive; Rango release inh: inactive; Rango complex inh: inactive; TSG101-PTAP inh: inactive; D3 antag: inactive

Results for COC(=O)c1ccc(C(=O)OC)c(NC(=O)c2cnn3c(C(F)F)cc(-c4ccccc4)nc23)c1 ?
DRD3 agonist: inactive

Results for CCCCn1nnnc1C(CCc1ccccc1)N1CCN(C/C=C/c2ccccc2)CC1 (stereo not given) ?
DRD3 agonist: inactive; D3 antag: -57.8

Results for COc1cnc(-c2ccccn2)nc1N(C)c1ccccc1 ?
DRD3 agonist: inactive; Mm-Cpn inhibitor: inactive; Rango release inh: inactive; Rango complex inh: inactive; TSG101-PTAP inh: inactive; D3 antag: -68.2

How did O=C(CCn1c(=O)c2ccccc2n(Cc2ccc(F)cc2Cl)c1=O)NCc1ccc2c(c1)OCO2 do in these assays?
DRD3 agonist: inactive

How did Cc1nc(N2CCN(c3ccccc3O)CC2)c2c(-c3ccccc3)csc2n1 do in these assays?
DRD3 agonist: 32.2; Mm-Cpn inhibitor: inactive; Rango release inh: inactive; Rango complex inh: inactive; TSG101-PTAP inh: inactive; D3 antag: inactive

How did Cc1c(NC(=O)CN2CCN(c3ccccc3)CC2)c(=O)n(-c2ccccc2)n1C do in these assays?
DRD3 agonist: inactive; Mm-Cpn inhibitor: inactive; Rango release inh: inactive; Rango complex inh: inactive; TSG101-PTAP inh: inactive; D3 antag: inactive

Source: PubChem BioAssay
